Experimental data: PubChem BioAssay AID1259415 (National Center for Advancing Translational Sciences (NCATS), 2018)
Among all 410,000 compounds or so, about 18,000 (4.4%) were called active. About 7% were inconclusive and are not listed. Rule as the data show it: active = activity change below about -60%; inconclusive = no clear call, values can overlap the other calls; inactive = above about -39%. The list comes from a sample in which actives are over-represented; it also holds similar structures and randomly drawn compounds.

Experiment: qHTS Assay for inhibitors of the human cytomegalovirus (HCMV)
Details: HFF cells, HCMV-luciferase reporter, 72 h; at 57.5 µM; stronger effect = lower value
How it was run: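 Screen run at 2 compound doses on HFFs infected with reporter HCMV, MOI 1 PFU/cell. Luciferase activity from cell lysates at 72 h post infection gave inhibition relative to buffer-only and Salinomycin wells.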
% is scaled to controls: 0 for no effect and ±100 for the full control effect.

Row | SMILES | activity change, negative = inhibition
1 | O=C(Nc1ccc(F)cc1F)c1ccc2c(=O)n3c(nc2c1)CCCCC3 | 61.7% (inactive)
2 | CCC1(C)Cc2c(sc3[nH]c(=S)n(Cc4ccccc4)c(=O)c23)CO1 (configuration not stated) | -69.4% (active)
3 | Cc1ccc2oc(C(=O)Nc3ccc(S(=O)(=O)N4CCCCCC4)cc3)cc(=O)c2c1 | 5.06% (inactive)
4 | O=C(NCc1ccncc1)c1ccc(NS(=O)(=O)c2cccc([N+](=O)[O-])c2)cc1 | -29% (inactive)
5 | COc1cccc(NC(=O)C2CCN(c3cc(C)nc4c(-c5ccc(Cl)cc5)c(C)nn34)CC2)c1 | -5.4% (inactive)
6 | CC(=O)N1c2ccc(S(=O)(=O)NCCC(=O)N(C)C3CCCCC3)cc2CC1C (configuration not stated) | -39.5% (inactive)
7 | Cc1cc(NC(=O)CCC(=O)N(c2cccc(F)c2)C(C(=O)NC2CCCC2)c2ccncc2)no1 (configuration not stated) | -19.9% (inactive)
8 | Cc1cccc(C(CC(=O)NCC2(c3ccccc3)CCCC2)c2ccccc2)c1O (configuration not stated) | -38.6% (inactive)
9 | O=C(CCc1nc2sc3c(c2c(=O)[nH]1)CCCC3)NCC(=O)Nc1ccccc1Br | -4.74% (inactive)
10 | CC(C)(CNC(=O)c1ccc(Cl)c(S(=O)(=O)N2CCc3ccccc3C2)c1)N1CCOCC1 | -77.7% (active)
11 | Cc1cccn2c(=O)c3cc(C(=O)NC(C)c4ccccc4)c(=N)n(CCCO)c3nc12 (configuration not stated) | -15.1% (inactive)
12 | Cc1cc(NC(=O)CS(=O)(=O)c2cn(C)c3ccccc23)no1 | -74.2% (active)
13 | CCOC(=O)Cn1c(=O)n(C2CCCCC2)c2nc(-c3cccc(OC)c3)nc(C(N)=O)c21 | 18.1% (inactive)
14 | COc1ccc(CCNS(=O)(=O)c2cccc([N+](=O)[O-])c2)cc1 | -2.78% (inactive)
15 | COc1ccc2[nH]c3c(c2c1)CCN1C(=O)C(CC(=O)NCc2cccc(C(F)(F)F)c2)C[C@H](C(=O)N2CCOCC2)[C@@]31C (some centres not stated) | -2.74% (inactive)
16 | COc1ccccc1NS(=O)(=O)c1ccc(C)c(C(=O)NCC(c2ccco2)N(C)C)c1 (configuration not stated) | -6.15% (inactive)
17 | CCOc1cc2[nH]c(=O)n(Cc3ccc(C(=O)NCCCN4CCCC4=O)cc3)c(=O)c2cc1OCC | -26.6% (inactive)
18 | O=C(NCc1ccc(F)cc1)c1ccc(Cn2c(SCc3ccc(F)cc3)nc3cccnc32)cc1 | 16% (inactive)
19 | Cn1nc(-c2ccccc2)c2cc([N+](=O)[O-])ccc21 | -91.8% (active)
20 | COc1ccc(CCNc2nc(-c3ccc(F)cc3)cc(C(F)(F)F)n2)cc1OC | -24.7% (inactive)
21 | Oc1c(C(c2ccccc2Cl)N2CCOCC2)sc2nc(-c3ccco3)nn12 (configuration not stated) | -16.1% (inactive)
22 | CC(C)c1ccc(NC(=O)CN(C)S(=O)(=O)c2ccc3c(c2)c(=O)n(C)c(=O)n3C)cc1 | -106% (active)
23 | CCn1c2ccccc2c2nnc(SCC(=O)O)nc21 | -4.51% (inactive)
24 | CCc1nc2c(cnn2-c2ccc(C)cc2)c(=O)n1-c1ccc(C)cc1 | -37.2% (inactive)
25 | COc1ccc(-c2nc(-c3ccccc3)no2)c(OC)c1 | -60.9% (active)
26 | CN(c1ccccc1)S(=O)(=O)c1ccc(C(=O)NCc2cccnc2)cc1 | -0.899% (inactive)
27 | CCOC(=O)c1cccn1C1C(=O)N(Cc2ccc(OC)cc2)c2c(F)cccc21 (configuration not stated) | -32% (inactive)
